Measured values from PubChem BioAssay (EPA / NIEHS).
Values joined by “and” are separate entries in the source; they are usually repeats but may differ in a detail not shown here. Identical values can stand only once. Inconclusive results are not listed. Where a structure was tested more than once in an assay, its records may differ in their call. Active and inactive are the calls of the source. Rule for the calls, unless noted: active = hit-call score of the fitted dose curve at least 0.9, where 1 is the maximum; inactive = score below 0.9.

Tests used:
[1] = target: human Peroxisome Proliferator-activated Receptor alpha (PPARa), PPARA (gene 5465) (UniProt Q07869); experiment: ATG_PPARa_TRANS: Attagene TRANS-FACTORIAL HepG2 Assay for human Peroxisome Proliferator-activated Receptor alpha (PPARa) (AID 2283001; active = hit-call score of the fitted dose curve at least 0.9, where 1 is the maximum)
human Peroxisome Proliferator-activated Receptor alpha (PPARa), PPARA (gene 5465), sequence (Q07869 whole entry, looked up, the tested form may be a part): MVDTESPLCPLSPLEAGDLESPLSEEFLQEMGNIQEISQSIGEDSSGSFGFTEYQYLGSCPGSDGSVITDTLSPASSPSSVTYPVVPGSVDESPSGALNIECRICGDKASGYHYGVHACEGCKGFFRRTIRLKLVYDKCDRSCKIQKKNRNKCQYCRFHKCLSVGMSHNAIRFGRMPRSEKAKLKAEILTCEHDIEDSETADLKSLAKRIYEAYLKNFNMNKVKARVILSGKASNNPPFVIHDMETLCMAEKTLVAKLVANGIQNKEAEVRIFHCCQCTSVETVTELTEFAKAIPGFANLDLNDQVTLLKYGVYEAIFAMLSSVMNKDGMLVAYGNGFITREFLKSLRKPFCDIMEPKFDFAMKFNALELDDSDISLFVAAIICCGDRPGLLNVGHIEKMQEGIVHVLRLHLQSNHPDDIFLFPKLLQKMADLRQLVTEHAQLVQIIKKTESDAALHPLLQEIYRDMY
In short: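 Gain-of-signal endpoint: reporter mRNA induction relative to DMSO, detected by fluorescent RT-PCR and capillary electrophoresis. HepG2 cells transiently carried GAL4-UAS-driven reporter units plus NR-Gal4 fusion; exposure lasted 24 h.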

[2] = read-out: Intercellular Adhesion Molecule 1 (ICAM1), ICAM1 (gene 3383); experiment: BSK_3C_ICAM1: BioMAP Diversity Plus: 3C Assay for Intercellular Adhesion Molecule 1 (ICAM1) Biomarker Activity (AID 2283003); details: primary human endothelial cells (HUVEC); actives raise or lower the signal
In short: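 ICAM-1 levels measured by ELISA after HUVEC cultures in the 3C system had been dosed for 24 h. Gain or loss of signal relative to DMSO was fitted in both directions.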

[3] = BSK_3C_Proliferation: Cell Proliferation Assessment in the BioMAP Diversity Plus: 3C Assay (AID 2283006); details: primary human endothelial cells (HUVEC);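 for AC50: potency may reflect either rise or fall in cell number versus DMSO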
In short: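 Read-out is total protein by SRB absorbance at 560 nm, taken as a proxy for relative cell number. Primary human umbilical vein endothelium cultured below confluence was dosed for 48 h, TCA-fixed and SRB-stained; curves were fitted bidirectionally versus DMSO.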

[4] = target: Peroxisome proliferator-activated receptor gamma (Homo sapiens) (UniProt P37231); experiment: ATG_PPARg_TRANS: Attagene TRANS-FACTORIAL HepG2 Assay for human Peroxisome Proliferator-activated Receptor-gamma (PPARg) (AID 2283007; active = hit-call score of the fitted dose curve at least 0.9, where 1 is the maximum)
Peroxisome proliferator-activated receptor gamma (Homo sapiens), sequence (P37231 whole entry, looked up, the tested form may be a part): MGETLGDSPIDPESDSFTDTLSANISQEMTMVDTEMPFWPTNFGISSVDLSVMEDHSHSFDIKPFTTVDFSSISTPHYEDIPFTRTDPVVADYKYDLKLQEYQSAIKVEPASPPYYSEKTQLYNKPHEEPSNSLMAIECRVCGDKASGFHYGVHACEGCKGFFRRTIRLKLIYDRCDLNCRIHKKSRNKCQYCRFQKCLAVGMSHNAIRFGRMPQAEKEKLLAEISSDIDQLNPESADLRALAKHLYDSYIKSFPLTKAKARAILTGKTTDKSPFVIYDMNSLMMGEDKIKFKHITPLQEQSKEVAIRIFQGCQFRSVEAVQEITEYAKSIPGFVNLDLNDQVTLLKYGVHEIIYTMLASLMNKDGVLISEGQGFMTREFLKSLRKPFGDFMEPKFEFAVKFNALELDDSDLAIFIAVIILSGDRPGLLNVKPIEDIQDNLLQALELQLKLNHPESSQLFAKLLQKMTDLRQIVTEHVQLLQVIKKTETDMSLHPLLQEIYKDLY
In short: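 A TRANS-format multiplexed reporter assay measures activity of an exogenous chimeric NR-Gal4 protein in HepG2 cells. After 24 h of chemical exposure, reporter transcripts are amplified, fluorescently labelled and sized by capillary electrophoresis, with gain of signal scored against DMSO.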

[5] = target: Nuclear receptor subfamily 1 group I member 2 (Homo sapiens) (UniProt O75469); experiment: ATG_PXR_TRANS: Attagene TRANS-FACTORIAL HepG2 Assay for human Pregnane X Receptor (PXR) (AID 2283008; active = hit-call score of the fitted dose curve at least 0.9, where 1 is the maximum)
Nuclear receptor subfamily 1 group I member 2 (Homo sapiens), sequence (O75469 whole entry, looked up, the tested form may be a part): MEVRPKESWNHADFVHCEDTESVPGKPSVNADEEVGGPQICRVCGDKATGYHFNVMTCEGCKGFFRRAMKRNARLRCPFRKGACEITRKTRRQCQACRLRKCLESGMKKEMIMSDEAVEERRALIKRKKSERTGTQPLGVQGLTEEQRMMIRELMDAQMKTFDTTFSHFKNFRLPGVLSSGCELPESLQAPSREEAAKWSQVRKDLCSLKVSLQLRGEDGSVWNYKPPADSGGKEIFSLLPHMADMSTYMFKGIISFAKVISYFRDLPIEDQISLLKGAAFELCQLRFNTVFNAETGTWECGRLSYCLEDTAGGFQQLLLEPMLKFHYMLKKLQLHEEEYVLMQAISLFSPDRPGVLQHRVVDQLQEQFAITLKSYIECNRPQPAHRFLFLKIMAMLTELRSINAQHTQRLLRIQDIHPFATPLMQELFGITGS
In short: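 Read-out is fluorescence of labelled reporter cDNA fragments separated by capillary electrophoresis after RT-PCR and HpaI digestion. Source: HepG2 cells carrying PXR-GAL4/UAS reporter constructs, treated 24 h; activity fitted upward relative to DMSO.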

[6] = target: human RAR-related Orphan Receptor beta (RORb), RORB (gene 6096) (UniProt Q92753); experiment: ATG_RORb_TRANS: Attagene TRANS-FACTORIAL HepG2 Assay for human RAR-related Orphan Receptor beta (RORb) (AID 2283010; active = hit-call score of the fitted dose curve at least 0.9, where 1 is the maximum)
human RAR-related Orphan Receptor beta (RORb), RORB (gene 6096), sequence (Q92753 whole entry, looked up, the tested form may be a part): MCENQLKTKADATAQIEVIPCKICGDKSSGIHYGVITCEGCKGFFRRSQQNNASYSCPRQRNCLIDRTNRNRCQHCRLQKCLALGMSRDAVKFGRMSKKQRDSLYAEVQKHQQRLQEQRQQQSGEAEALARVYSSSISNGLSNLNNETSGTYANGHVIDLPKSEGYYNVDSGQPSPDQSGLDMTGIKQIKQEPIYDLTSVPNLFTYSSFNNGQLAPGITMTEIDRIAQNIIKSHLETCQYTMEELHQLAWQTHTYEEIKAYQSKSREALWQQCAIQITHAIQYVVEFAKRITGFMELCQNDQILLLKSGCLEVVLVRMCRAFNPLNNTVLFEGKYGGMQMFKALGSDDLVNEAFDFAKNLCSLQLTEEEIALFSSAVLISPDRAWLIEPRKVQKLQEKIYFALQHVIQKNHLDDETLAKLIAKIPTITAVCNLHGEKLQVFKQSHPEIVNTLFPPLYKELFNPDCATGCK
In short: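 Readout is reporter-gene mRNA induction, detected as fluorescence after RT-PCR and capillary electrophoresis, fitted for gain of signal against DMSO controls. Transiently transfected HepG2 liver cells carrying GAL4-UAS reporter constructs were treated for 24 hours.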

[7] = target: human RAR-related Orphan Receptor gamma (RORg), RORC (gene 6097) (UniProt P51449); experiment: ATG_RORg_TRANS: Attagene TRANS-FACTORIAL HepG2 Assay for human RAR-related Orphan Receptor gamma (RORg) (AID 2283011; active = hit-call score of the fitted dose curve at least 0.9, where 1 is the maximum)
human RAR-related Orphan Receptor gamma (RORg), RORC (gene 6097), sequence (P51449 whole entry, looked up, the tested form may be a part): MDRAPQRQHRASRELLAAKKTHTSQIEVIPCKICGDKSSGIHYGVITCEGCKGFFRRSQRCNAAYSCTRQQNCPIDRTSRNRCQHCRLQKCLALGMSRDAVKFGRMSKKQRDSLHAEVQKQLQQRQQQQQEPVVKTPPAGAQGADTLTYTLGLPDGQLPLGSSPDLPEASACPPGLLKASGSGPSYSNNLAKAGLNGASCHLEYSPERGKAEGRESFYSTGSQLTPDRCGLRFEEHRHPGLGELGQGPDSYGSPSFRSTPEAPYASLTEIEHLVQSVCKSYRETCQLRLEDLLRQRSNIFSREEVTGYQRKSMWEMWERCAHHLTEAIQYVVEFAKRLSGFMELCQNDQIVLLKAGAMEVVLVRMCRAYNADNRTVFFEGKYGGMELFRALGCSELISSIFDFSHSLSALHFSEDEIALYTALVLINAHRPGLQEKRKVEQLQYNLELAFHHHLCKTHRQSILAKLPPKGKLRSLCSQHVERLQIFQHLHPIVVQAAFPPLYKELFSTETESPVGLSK
In short: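 Readout: reporter transcript induction (RT-PCR, fluorescent primer extension, capillary electrophoresis) after 24 h compound exposure of transiently transfected HepG2 cells carrying a RORg-Gal4 chimera and GAL4-UAS reporters; DMSO served as baseline, with increasing signal fitted.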

[8] = target: Retinoic acid receptor RXR-alpha (Homo sapiens) (UniProt P19793); experiment: ATG_RXRa_TRANS: Attagene TRANS-FACTORIAL HepG2 Assay for human Retinoid X Receptor alpha (RXRa) (AID 2283012; active = hit-call score of the fitted dose curve at least 0.9, where 1 is the maximum)
Retinoic acid receptor RXR-alpha (Homo sapiens), sequence (P19793 whole entry, looked up, the tested form may be a part): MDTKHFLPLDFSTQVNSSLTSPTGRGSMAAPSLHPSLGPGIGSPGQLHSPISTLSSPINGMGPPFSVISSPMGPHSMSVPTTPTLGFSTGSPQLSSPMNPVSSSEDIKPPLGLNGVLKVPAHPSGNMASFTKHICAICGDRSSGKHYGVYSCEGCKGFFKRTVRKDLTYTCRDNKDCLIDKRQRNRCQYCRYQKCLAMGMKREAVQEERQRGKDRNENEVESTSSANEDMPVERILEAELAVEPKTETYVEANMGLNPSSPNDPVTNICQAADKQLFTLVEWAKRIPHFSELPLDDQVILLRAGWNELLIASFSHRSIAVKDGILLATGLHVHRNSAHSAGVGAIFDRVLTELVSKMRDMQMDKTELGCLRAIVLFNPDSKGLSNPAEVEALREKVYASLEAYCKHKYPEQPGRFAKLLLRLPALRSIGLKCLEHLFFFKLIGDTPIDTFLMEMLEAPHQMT
In short: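 Transient transfection of human HepG2 with multiple GAL4-UAS reporter constructs; 24 h compound exposure; total RNA isolated, reverse-transcribed, PCR-amplified, 6-FAM labelled, HpaI-cut, resolved by capillary electrophoresis. Positive-direction fit versus DMSO.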

[9] = target: human Retinoid X Receptor beta (RXRb), RXRB (gene 6257) (UniProt P28702); experiment: ATG_RXRb_TRANS: Attagene TRANS-FACTORIAL HepG2 Assay for human Retinoid X Receptor beta (RXRb) (AID 2283013; active = hit-call score of the fitted dose curve at least 0.9, where 1 is the maximum)
human Retinoid X Receptor beta (RXRb), RXRB (gene 6257), sequence (P28702 whole entry, looked up, the tested form may be a part): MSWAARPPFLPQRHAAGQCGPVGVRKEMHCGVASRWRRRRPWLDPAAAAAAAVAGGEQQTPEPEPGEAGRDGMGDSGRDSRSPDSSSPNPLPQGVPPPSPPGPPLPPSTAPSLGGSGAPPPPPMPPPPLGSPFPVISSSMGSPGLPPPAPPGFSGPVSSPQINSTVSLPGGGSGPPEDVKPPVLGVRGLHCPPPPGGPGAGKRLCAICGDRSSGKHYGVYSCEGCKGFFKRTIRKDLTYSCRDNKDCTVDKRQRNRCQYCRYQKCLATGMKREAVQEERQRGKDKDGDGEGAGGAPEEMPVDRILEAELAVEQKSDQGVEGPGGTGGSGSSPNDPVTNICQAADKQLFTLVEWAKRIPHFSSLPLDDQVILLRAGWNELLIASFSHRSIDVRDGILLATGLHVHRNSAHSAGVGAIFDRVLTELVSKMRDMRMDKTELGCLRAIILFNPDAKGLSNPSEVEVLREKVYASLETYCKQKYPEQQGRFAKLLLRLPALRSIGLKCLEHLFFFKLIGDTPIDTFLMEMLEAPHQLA
In short: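 Transfect HepG2 with GAL4-UAS multi-reporter constructs (chimeric NR-Gal4, TRANS format); dose compound 24 h; isolate RNA, RT-PCR, FAM primer extension, HpaI digest; quantify by capillary electrophoresis; positive direction vs DMSO.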

[10] = read-out: E-selectin (Homo sapiens) (UniProt P16581); experiment: BSK_3C_Eselectin: BioMAP Diversity Plus: 3C Assay for Eselectin Biomarker Activity (AID 2283015); details: primary human endothelial cells (HUVEC); actives raise or lower the signal
In short: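 Primary human umbilical vein endothelial cells (3C system) were dosed with chemical and cell-surface E-selectin measured by ELISA 24 h later. Bidirectional curve fitting used DMSO as negative control and baseline.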

[11] = read-out: Interleukin-1 alpha (IL1a), IL1A (gene 3552); experiment: BSK_BE3C_IL1a: BioMAP Diversity Plus: BE3C Assay for Interleukin-1 alpha (IL1a) Biomarker Activity (AID 2283016); details: primary human bronchial epithelial cells; actives raise or lower the signal
In short: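 BE3C primary human bronchial epithelium; cpd 24 h; IL-1a by ELISA; bidirectional fit vs DMSO; parallel SRB (0.1% SRB, 10% TCA fix, 560 nm) for cytotoxicity.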

[12] = read-out: Monocyte Chemoattractant Protein-1 (MCP1), CCL2 (gene 6347); experiment: BSK_4H_MCP1: BioMAP Diversity Plus: 4H Assay for Monocyte Chemoattractant Protein-1 (MCP1) Biomarker Activity (AID 2283018); details: primary human endothelial cells (HUVEC); actives raise or lower the signal
In short: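 ELISA read-out of MCP-1 from human vascular endothelial primary cells taken at 24 hours after compound exposure. Activity was fitted in both directions relative to DMSO, which served as negative control.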

[13] = read-out: Human Leukocyte Antigen - DR isotype (HLADR), HLA-DRA (gene 3122); experiment: BSK_3C_HLADR: BioMAP Diversity Plus: 3C Assay for Human Leukocyte Antigen - DR isotype (HLADR) Biomarker Activity (AID 2283019); details: primary human endothelial cells (HUVEC); actives raise or lower the signal
In short: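 Primary human umbilical vein endothelial cells (3C system) were dosed with compound and cell-surface HLA-DR was quantified by ELISA at 24 h. Activity was fitted bidirectionally against DMSO as negative control and baseline.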

[14] = read-out: Interleukin-8 (IL8), CXCL8 (gene 3576); experiment: BSK_3C_IL8: BioMAP Diversity Plus: 3C Assay for Interleukin-8 (IL8) Biomarker Activity (AID 2283020); details: primary human endothelial cells (HUVEC); actives raise or lower the signal
In short: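 ELISA read-out of IL-8 from human umbilical vein endothelium, measured 24 h after chemical dosing. Activity is expressed relative to DMSO negative control, with both increases and decreases fitted.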

[15] = read-out: Monokine induced gamma interferon (MIG), CXCL9 (gene 4283); experiment: BSK_3C_MIG: BioMAP Diversity Plus: 3C Assay for Monokine induced gamma interferon (MIG) Biomarker Activity (AID 2283021); details: primary human endothelial cells (HUVEC); actives raise or lower the signal
In short: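 Read-out is ELISA detection of MIG on human umbilical vein endothelial cells, taken 24 h after dosing. Gain or loss of signal was scored relative to DMSO controls using bidirectional curve fitting.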

[16] = target: human Vitamin D Receptor (VDR), VDR (gene 7421) (UniProt P11473); experiment: ATG_VDR_TRANS: Attagene TRANS-FACTORIAL HepG2 Assay for human Vitamin D Receptor (VDR) (AID 2283022; active = hit-call score of the fitted dose curve at least 0.9, where 1 is the maximum)
human Vitamin D Receptor (VDR), VDR (gene 7421), sequence (P11473 whole entry, looked up, the tested form may be a part): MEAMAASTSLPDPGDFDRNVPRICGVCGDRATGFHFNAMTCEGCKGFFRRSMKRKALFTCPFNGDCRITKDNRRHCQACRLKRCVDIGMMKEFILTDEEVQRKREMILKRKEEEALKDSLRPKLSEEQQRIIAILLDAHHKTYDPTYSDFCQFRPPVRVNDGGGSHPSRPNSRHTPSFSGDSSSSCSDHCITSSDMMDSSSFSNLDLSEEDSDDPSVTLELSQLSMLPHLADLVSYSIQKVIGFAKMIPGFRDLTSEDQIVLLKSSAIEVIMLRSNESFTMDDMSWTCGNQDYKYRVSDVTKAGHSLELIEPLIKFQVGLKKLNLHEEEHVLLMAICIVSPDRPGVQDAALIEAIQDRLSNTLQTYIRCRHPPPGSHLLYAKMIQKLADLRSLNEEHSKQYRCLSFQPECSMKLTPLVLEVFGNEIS
In short: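 HepG2 cells were transiently transfected with multiple GAL4-UAS reporter units, so signal reflects exogenous chimeric receptor-Gal4 activity. After 24 h compound exposure, reporter mRNA was measured by RT-PCR, fluorescent labelling and capillary electrophoresis, fitted for gain of signal versus DMSO.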

[17] = read-out: Monocyte Chemoattractant Protein-1 (MCP1), CCL2 (gene 6347); experiment: BSK_3C_MCP1: BioMAP Diversity Plus: 3C Assay for Monocyte Chemoattractant Protein-1 (MCP1) Biomarker Activity (AID 2283017); details: primary human endothelial cells (HUVEC); actives raise or lower the signal
In short: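 Primary human umbilical vein endothelial cells (3C system) were exposed to test chemical for 24 h, after which MCP-1 was quantified by ELISA. Activity was fitted bidirectionally against DMSO as negative control and baseline.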

[18] = target: human Retinoic Acid Receptor gamma (RARg), RARG (gene 5916) (UniProt P13631); experiment: ATG_RARg_TRANS: Attagene TRANS-FACTORIAL HepG2 Assay for human Retinoic Acid Receptor gamma (RARg) (AID 2283009; active = hit-call score of the fitted dose curve at least 0.9, where 1 is the maximum)
In short: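 Transient transfection of HepG2 with multi-reporter constructs, then 24 h chemical treatment. Total RNA isolated, reverse-transcribed, PCR-amplified, fluorescently labelled and resolved by capillary electrophoresis; activity scored as mRNA induction versus DMSO.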

[19] = target: human Thyroid Receptor alpha (THRa1), THRA (gene 7067) (UniProt P10827); experiment: ATG_THRa1_TRANS: Attagene TRANS-FACTORIAL HepG2 Assay for human Thyroid Receptor alpha (THRa1) (AID 2283014; active = hit-call score of the fitted dose curve at least 0.9, where 1 is the maximum)
human Thyroid Receptor alpha (THRa1), THRA (gene 7067), sequence (P10827 whole entry, looked up, the tested form may be a part): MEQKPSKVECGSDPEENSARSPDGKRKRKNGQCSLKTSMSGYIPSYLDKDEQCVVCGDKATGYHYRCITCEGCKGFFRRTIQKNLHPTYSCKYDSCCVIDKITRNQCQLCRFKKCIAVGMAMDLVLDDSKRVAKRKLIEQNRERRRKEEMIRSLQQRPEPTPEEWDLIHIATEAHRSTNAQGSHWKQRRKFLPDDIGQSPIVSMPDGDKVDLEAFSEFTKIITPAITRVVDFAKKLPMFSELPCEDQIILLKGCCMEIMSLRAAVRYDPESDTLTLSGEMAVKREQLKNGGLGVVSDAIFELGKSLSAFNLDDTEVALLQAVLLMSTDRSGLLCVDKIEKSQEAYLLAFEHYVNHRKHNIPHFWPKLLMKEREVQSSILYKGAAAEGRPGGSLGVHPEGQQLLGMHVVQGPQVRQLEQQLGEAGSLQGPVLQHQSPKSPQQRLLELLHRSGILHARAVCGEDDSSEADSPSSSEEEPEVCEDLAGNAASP
In short: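 HepG2 cells transiently transfected with multiplexed GAL4-UAS reporter units for exogenous chimeric THRa1-Gal4; reporter mRNA measured 24 h after dosing by RT-PCR, 6-FAM labelling, HpaI digestion and capillary electrophoresis. Gain-of-signal fitted versus DMSO baseline.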

[20] = target: human Peroxisome Proliferator-activated Receptor delta (PPARd), PPARD (gene 5467) (UniProt Q03181); experiment: ATG_PPARd_TRANS: Attagene TRANS-FACTORIAL HepG2 Assay for human Peroxisome Proliferator-activated Receptor delta (PPARd) (AID 2283002; active = hit-call score of the fitted dose curve at least 0.9, where 1 is the maximum)
In short: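 Measured quantity: GAL4-UAS reporter transcript induction in HepG2 after 24 h chemical dosing, with NR-Gal4 chimeras supplied by transient transfection. Detection by RT-PCR and capillary electrophoresis; upward fit against DMSO.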

Measured: AC50

E-selectin (Homo sapiens), sequence (P16581 whole entry, looked up): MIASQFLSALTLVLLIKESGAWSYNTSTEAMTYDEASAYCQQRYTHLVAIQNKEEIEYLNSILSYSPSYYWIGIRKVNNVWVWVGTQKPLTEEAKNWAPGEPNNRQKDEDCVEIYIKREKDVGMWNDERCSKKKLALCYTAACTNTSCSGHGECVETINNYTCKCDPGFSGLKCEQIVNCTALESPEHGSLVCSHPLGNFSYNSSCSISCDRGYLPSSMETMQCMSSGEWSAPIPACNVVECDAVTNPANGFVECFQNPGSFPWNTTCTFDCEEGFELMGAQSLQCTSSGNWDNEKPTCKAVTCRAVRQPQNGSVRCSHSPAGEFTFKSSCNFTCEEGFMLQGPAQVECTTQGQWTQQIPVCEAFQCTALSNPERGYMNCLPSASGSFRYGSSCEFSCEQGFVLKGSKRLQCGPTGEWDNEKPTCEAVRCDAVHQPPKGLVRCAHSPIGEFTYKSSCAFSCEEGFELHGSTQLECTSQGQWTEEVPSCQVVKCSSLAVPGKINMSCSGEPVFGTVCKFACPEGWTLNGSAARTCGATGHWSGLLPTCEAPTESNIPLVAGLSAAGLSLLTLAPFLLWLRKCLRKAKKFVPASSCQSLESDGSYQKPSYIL

FC(F)(F)C(F)(F)C(F)(F)C(F)(F)C(F)(F)C(F)(F)I
inactive: [1] | [2] | [3] | [5] | [6] | [7] | [8] | [9] | [10] | [11] | [12] | [13] | [14] | [15] | [16]
active: [4] 88 µM and 106 µM | [9] 91.3 µM

CCCC(CCC)C(=O)O
inactive: [1] | [2] | [3] | [5] | [6] | [8] | [9] | [10] | [11] | [17] | [12] | [13] | [14] | [15] | [16]

OCCC(F)(F)C(F)(F)C(F)(F)C(F)(F)F
inactive: [1] | [2] | [3] | [4] | [5] | [18] | [6] | [7] | [8] | [19] | [10] | [11] | [17] | [12] | [13] | [14] | [15] | [16]

O=S1(=O)CCCO1
inactive: [1] | [2] | [3] | [6] | [9] | [19] | [10] | [11] | [17] | [12] | [15]

C[C@@H](Oc1ccc(CNC(=O)c2cccnc2Oc2ccc3c(c2)OCO3)c(F)c1)C(=O)O
inactive: [1] | [2] | [3] | [5] | [6] | [8] | [9] | [19] | [10] | [11] | [17] | [12] | [15]
active: [4] 24.3 µM

S=P(N1CC1)(N1CC1)N1CC1
inactive: [1] | [2] | [4] | [5] | [7] | [8] | [9] | [19] | [10] | [11] | [17] | [12] | [14] | [15] | [16]
active: [3] 13.1 µM

NCC(F)(F)C(F)(F)C(F)(F)C(F)(F)F
inactive: [1] | [2] | [3] | [4] | [5] | [6] | [7] | [8] | [9] | [19] | [10] | [11] | [17] | [12] | [14] | [15] | [16]

CCN(CC)C(=S)SSC(=S)N(CC)CC
inactive: [1] | [20] | [4] | [6] | [7] | [8] | [9] | [16]
active: [2] 34.9 µM | [5] 49.6 µM | [10] 34.8 µM | [11] 16.3 µM | [12] 24.6 µM | [13] 12.4 µM
